The results in this text go back to PubChem BioAssay AID1626 (SRMLSC, 2009).

As usually defined, the inhibition is the relative decrease from the control value, in per cent.

Molecules are shown by their SMILES. Where “and” joins values, the source holds several entries; their conditions need not be identical. Equal values may be shown once. Hit rate of the full screen: of about 220,000 compounds, about 2,000 (0.91%) were called active. About 2% were inconclusive and are not listed. No stated cut-off is given here; in the data, inconclusive means inhibition above about 80% without an active follow-up result; inactive means below that; test concentration not stated here. The list is a sample of the results. Potency and affinity values are given separately.

The assay can be described thus: M. tuberculosis H37Rv growth inhibitors, H37Rv strain (AID 1626).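 Further: bacteria incubated seven days before Alamar blue readout; 0% = bacteria only wells and 100% = bacteria with antibiotic wells.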 The conditions noted are these: stronger effect = higher value, concentration not given here.
On to `N/C(=N\OC(=O)COc1ccccc1Cl)c1ccc(Cl)cc1`, for which the inhibition is 7.15% (inactive).
Under `COc1cc2c(cc1OC)CN(C(=O)CSc1nc(N)c(C#N)cc1C#N)CC2` stands -0.19% (inactive); under `CCN(CC)CCN(C(=O)c1ccc(Br)s1)c1nc2cc3c(cc2s1)OCO3`, 4.27% (inactive); under `CCCCNC(=O)CCCCC(=O)N/N=C/c1ccccc1Cl`, -1.94% (inactive).
The same measure for `COc1ccc(O)c(C2=Nc3ccccc3N=C(c3ccco3)C2)c1`: 6.13% (inactive).
Under `COc1ccc(NC(=O)NC2CCCCC2C)cc1` (stereo unspecified) stands 0.36% (inactive); under `COc1ccc(C2(C(=O)N3CCCC3)CCOCC2)cc1OC`, -12.9% (inactive); under `COc1cc(OC)c2ccc(=O)oc2c1C(CCN1CCCC(C)C1)c1ccc2c(c1)OCO2` (stereo unspecified), -5.64% (inactive).
Turning to `COc1cc(OC)c2c(-c3ccccc3)cc(=O)oc2c1C(CC(=O)N1CCOCC1)c1ccc2c(c1)OCO2` (stereo unspecified), the inhibition is 0.96% (inactive).
The same measure for `COc1cc(OC)c2c(-c3ccccc3)cc(=O)oc2c1C(CCN1CCCC1)c1ccc2c(c1)OCO2` (stereo unspecified): 77% (inactive); for `COc1cc(OC)c2c(-c3ccccc3)cc(=O)oc2c1C(CC(=O)N1CCCC1)c1ccc2c(c1)OCO2` (stereo unspecified): 0.92% (inactive); for `CCN(CC)CCC(c1ccc(N(C)C)cc1)c1c(OC)cc(OC)c2c(-c3ccccc3)cc(=O)oc12` (stereo unspecified): 14.1% (inactive).
Under `CCN(CC)C(=O)CC(c1ccc2c(c1)OCO2)c1c(OC)cc(OC)c2c(-c3ccccc3)cc(=O)oc12` (stereo unspecified) stands -2.83% (inactive); under `CCN(CC(=O)NCc1ccc(F)cc1)CC(=O)Nc1ccccc1-c1ccccc1`, -6.65% (inactive); under `C=CCN1C(=O)C(CC(=O)Nc2ccccc2F)S/C1=N\c1nccs1` (stereo unspecified), 6.25% (inactive).
In the case of `CCCNC(=O)C(=O)NCCC1=CCCCC1`, the inhibition is -4.88% (inactive).
Under `COc1cccc(OC)c1C(=O)Nc1c(C)n(C)n(-c2ccccc2)c1=O` stands 0.17% (inactive).
Under `O=C(COc1ccc(Br)cc1CO)Nc1ccc(F)cc1` stands 9.43% (inactive).
Under `CCCCN(C)C(=O)C(Cc1ccccc1)NS(=O)(=O)c1ccc2c(c1)CCC(=O)N2` (stereo unspecified) stands -4.66% (inactive); under `CNC(=S)N(Cc1ccco1)Cc1cc2cc(OC)ccc2[nH]c1=O`, -3.07% (inactive).
Turning to `CCCCCCNC(=O)N1C/C=C\C(c2ccc(OC)cc2)N(Cc2ccc(F)cc2)C(=O)C1` (stereo unspecified), the inhibition was -0.25% (inactive).
In the case of `C[n+]1c2n(c3ccccc31)N=C(c1ccccc1)CS2`, the inhibition is -4.82% (inactive) and 0% (inactive).
Under `C[n+]1c2n(c3ccccc31)N=C(c1ccc(-c3ccccc3)cc1)CS2` stands 5.47% (inactive); under `O=C(N/N=C/c1ccc2c(c1)OCO2)c1ccc(COc2cccc3cccnc23)cc1`, 0.48% (inactive); under `COCC(=O)NNC(=S)Nc1cccc(C)c1C`, 9.36% (inactive).
As for `COC(=O)c1ccc(C(=O)OC)c(NC(=S)N2CCOCC2)c1`, the inhibition was 5.12% (inactive).
The same measure for `CCN(CC)C(=O)CSc1nnc2nnc3cc(OC)ccc3n12`: 44% (inactive).
On to `CCN(CC)C(=O)CSc1nnc2nnc3cc(C)ccc3n12`, for which the inhibition was 65.9% (inactive).
The same measure for `CCOc1ccc(-c2onc(C(F)(F)F)c2-c2cscn2)c(O)c1`: 6.75% (inactive); for `COc1cc(/C=C/C(=O)O)cc(S(=O)(=O)Nc2ccccc2Oc2ccccc2)c1OC`: -0.26% (inactive).
Under `CSc1sc(C(=O)N2CCCCC2)c(-c2cccs2)c1C#N` stands -3.75% (inactive).
Under `COc1ccc(C2=NC(C(F)(F)F)(C(F)(F)F)c3c(n(C)c(=O)n(C)c3=O)N2)cc1` stands -0.04% (inactive).
On to `Cn1c2c(c(=O)n(C)c1=O)C(C(F)(F)F)(C(F)(F)F)N=C(c1ccccc1Cl)N2`, for which the inhibition is -9.88% (inactive).
Under `CCOC(=O)c1c(CN2CCC(C)CC2)n(C)c2cc(Br)c(OC)cc12` stands 11.6% (inactive); under `COc1ccccc1NS(=O)(=O)c1cc(C)ccc1C`, -7.48% (inactive); under `CC(NC(=O)c1ccccc1F)c1nnc(SCc2nc3ccccc3c(=O)[nH]2)n1C` (stereo unspecified), -3.02% (inactive).
As to `O=c1[nH]cnc2sc(-c3ccccc3)cc12`, the inhibition is 40% (inactive).
The same measure for `Cc1sc2nc(Cc3ccccc3)[nH]c(=O)c2c1-c1ccccc1`: -4.69% (inactive); for `CNc1ncnc2sc(-c3ccccc3)cc12`: -0.065% (inactive); for `Cc1c(-c2ccccc2)sc2nc[nH]c(=S)c12`: 89.6% (inactive).
The same measure for `c1ccc2c(c1)NC1(CCCCCC1)n1c-2nc2ccccc21`: -3.46% (inactive); for `COc1ccc(CCn2c(-c3ccc(Cl)cc3)n[nH]c2=S)cc1OC`: 1.97% (inactive).
`COc1ccc(C(=O)NCCc2nnc3ccc(SCC(=O)Nc4cc(C)on4)nn23)cc1`: the inhibition was 14.5% (inactive).
Under `COc1ccc(C(CC(=O)Nc2nccs2)n2cccc2)cc1` (stereo unspecified) stands -4.49% (inactive).
With `CCOC(=O)c1nnn(-c2ccc([N+](=O)[O-])cc2[N+](=O)[O-])c1C`, the inhibition is -6.3% (inactive).
In the case of `O=[N+]([O-])c1ccc(-n2nnnc2-c2ccccc2)cc1`, the inhibition is 1.98% (inactive).
The same measure for `Cc1ccc(-c2csc3nc(C)n(N)c(=O)c23)cc1`: 3.11% (inactive); for `COc1ccc(C(=O)COC(=O)CNC(=O)C2CCCCC2)c(OC)c1`: -2.99% (inactive); for `COc1ccc(O)c(C(=O)CC(=O)c2ccc(F)cc2)c1`: -1.1% (inactive).
Under `COc1ccc(O)c(C(=O)CC(=O)c2ccccc2)c1` stands 0.06% (inactive); under `COc1ccccc1CCNC(=O)Cc1cccs1`, 4.99% (inactive).
The same measure for `Cc1cccc(N(CC(N)=O)S(C)(=O)=O)c1C`: 9.11% (inactive).
For `Cc1ccc2nc(NC(=O)C(NS(=O)(=O)c3cccc4nsnc34)C(C)C)sc2c1` (stereo unspecified), the inhibition is 11.5% (inactive).
The same measure for `COc1ccc(NC(=S)NCc2ccco2)c(OC)c1`: -0.51% (inactive); for `CCOc1ccc(CCNC(=O)CSc2cc(=O)n(C)c3cc(Cl)ccc23)cc1OCC`: -8.35% (inactive).
The same measure for `COC(=O)c1ccc(N/C=C\C(=O)c2ccc3c(c2)OCO3)cc1`: 17.8% (inactive).
Under `COc1ccc(OC)c(N/C(C)=C/C(=O)c2ccc(C)o2)c1` stands -3.01% (inactive); under `COc1ccc(N/C=C\C(=O)c2ccc3c(c2)OCO3)cc1`, 77.1% (inactive); under `COc1ccc(C(=O)/C=C(\C)Nc2ccc3c(c2)OCO3)cc1`, 53.2% (inactive).
On to `CC(=O)Nc1ccc(N/C=C/C(=O)c2ccc(C)o2)cc1`, for which the inhibition was 7.24% (inactive).
The same measure for `CCOc1ccc(N/C(C)=C/C(=O)c2ccc3c(c2)OCCO3)cc1`: 77.8% (inactive).
The same measure for `COCCN(CCOC)C(=O)C1CCCN(S(=O)(=O)c2ccc(NC(=O)OC)cc2)C1` (stereo unspecified): -2.59% (inactive).
Under `COc1cccc(Oc2coc3cc(OC(=O)N4CCOCC4)ccc3c2=O)c1` stands -2.14% (inactive); under `CN(C)CCCN(C(=O)c1ccc(S(=O)(=O)N(C)C)cc1)c1nc2cc3c(cc2s1)OCO3`, -1.53% (inactive); under `CCOC(=O)c1ccccc1NC(=O)Cn1cnc2c(nnn2-c2ccc(C)cc2)c1=O`, 1.13% (inactive).
Regarding `O=[N+]([O-])c1ccc(N2CCN(S(=O)(=O)c3ccccc3)CC2)cc1NCc1ccco1`, the inhibition was -1.65% (inactive).
For `O=S(=O)(NCc1ccccc1)c1ccc(S(=O)(=O)N(Cc2ccccn2)C2CCCC2)cc1`, the inhibition is -1.41% (inactive).
The same measure for `O=C1CC(/C=C/c2ccncc2)=Nc2ccccc2N1`: -0.28% (inactive).
Under `O=C1CC(/C=C/c2ccccc2)=Nc2ccccc2N1` stands 2.15% (inactive); under `CCOc1cccc(-c2cc(-c3n[nH]c(=S)n3CC)c3ccccc3n2)c1`, 14.2% (inactive).
The same measure for `COc1ccc(CNC(=O)COC(=O)C2CCN(S(=O)(=O)c3ccccc3C(F)(F)F)CC2)cc1`: 1.6% (inactive); for `CC1C(c2ccccc2)C(C#N)(C#N)C2(C#N)C(=O)NC1(N)C2C` (stereo unspecified): -0.87% (inactive).
In the case of `O=[N+]([O-])c1ccc(CSc2nc3ccccc3o2)cc1`, the inhibition was -1.9% (inactive).
As for `O=[N+]([O-])c1ccc(Sc2cccc3cccnc23)cc1`, the inhibition is 30.8% (inactive).
Turning to `O=[N+]([O-])c1ccc(Cl)cc1Sc1nc2ccccc2o1`, the inhibition is -9.56% (inactive).
Under `O=[N+]([O-])c1cc(Cl)ccc1Sc1cccc2cccnc12` stands 28.5% (inactive); under `O=C(c1ccc(Cl)c(S(=O)(=O)N2CCCC2)c1)N1CCN(c2ccc(F)cc2)CC1`, 3.62% (inactive); under `COc1ccc(NC(=O)CSc2nc(NS(=O)(=O)c3ccccc3)cc(=O)[nH]2)cc1`, 3.87% (inactive).
The same measure for `CC(Sc1ccccc1)C(=O)Nc1ccccc1C(=O)N1CCOCC1` (stereo unspecified): -11.3% (inactive).
For `CC(C)(C)c1cc(-c2ccccc2)no1`, the inhibition was 10.7% (inactive).
The same measure for `COc1ccc(C(=O)Nc2ccc(N3CCN(Cc4ccccc4)CC3)cc2)cc1`: 4.64% (inactive).
Under `COc1ccccc1C(=O)Nc1ccc(N2CCN(Cc3ccccc3)CC2)cc1` stands 40.9% (inactive).
Under `O=C(NNc1ccc(-c2csnn2)cc1)c1cc(Cl)cc(Cl)c1` stands 27.1% (inactive); under `CCCCC1=CC2=C(c3ccco3)C(=O)C(C)(OC(=O)c3ccc(OC)cc3)C(=O)C2=CN1CCCOC(C)C` (stereo unspecified), -5.76% (inactive).
Consider `CC(=O)OC(C(=O)N1CCOCC1)c1c(F)cccc1F` (stereo unspecified), for which the inhibition is -0.03% (inactive).
As for `Cc1ccc(C(=O)N/C(=C\c2ccccc2)C(=O)OCc2ccccc2)cc1`, the inhibition was 12.7% (inactive).
Take `O=C(CCCNC(=O)/C(=C\c1ccc(F)cc1)NC(=O)c1ccccc1)OCc1ccccc1`: the inhibition was 1.82% (inactive).
Regarding `O=C(CCCNC(=O)/C(=C/c1ccc(Br)cc1)NC(=O)c1ccccc1)OCc1ccccc1`, the inhibition was 1.44% (inactive).
The same measure for `O=C(CNC(=O)c1ccc(-c2ccccc2)cc1)OCc1ccc(Br)cc1`: 6.21% (inactive); for `COc1ccc(-c2cn3cc(C(F)(F)F)cc(Cl)c3n2)cc1`: 65.8% (inactive).
Under `CCCc1cc(C(N)=O)c(NC(C)=O)s1` stands 2.59% (inactive).
